eIF4H FP inh – inhibitors of RNA binding by human eIF4H. eIF4H fluorescence polarization binding assay. 290,000 compounds, 0.94% hits. Q15056. inhibition, % at 35 µM. AID 2012;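 note: calls also rest on retests at 20 µM and on dose response follow-up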
MLLE-PAM2 inh – inhibitors of microRNA-mediated deadenylation, human PABP1 MLLE binding; P11940; GST-MLLE / FITC-PAM2 fluorescence polarization; inhibition, % at 20 µM; 360,000 compounds, 0.36% hits; in the data active = inhibition above about 35%, passing the limit was not always enough;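 note: plate controls were DMSO wells with GST-MLLE for no effect and wells lacking GST-MLLE protein for full effect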
Target sequence (P11940 whole entry, looked up): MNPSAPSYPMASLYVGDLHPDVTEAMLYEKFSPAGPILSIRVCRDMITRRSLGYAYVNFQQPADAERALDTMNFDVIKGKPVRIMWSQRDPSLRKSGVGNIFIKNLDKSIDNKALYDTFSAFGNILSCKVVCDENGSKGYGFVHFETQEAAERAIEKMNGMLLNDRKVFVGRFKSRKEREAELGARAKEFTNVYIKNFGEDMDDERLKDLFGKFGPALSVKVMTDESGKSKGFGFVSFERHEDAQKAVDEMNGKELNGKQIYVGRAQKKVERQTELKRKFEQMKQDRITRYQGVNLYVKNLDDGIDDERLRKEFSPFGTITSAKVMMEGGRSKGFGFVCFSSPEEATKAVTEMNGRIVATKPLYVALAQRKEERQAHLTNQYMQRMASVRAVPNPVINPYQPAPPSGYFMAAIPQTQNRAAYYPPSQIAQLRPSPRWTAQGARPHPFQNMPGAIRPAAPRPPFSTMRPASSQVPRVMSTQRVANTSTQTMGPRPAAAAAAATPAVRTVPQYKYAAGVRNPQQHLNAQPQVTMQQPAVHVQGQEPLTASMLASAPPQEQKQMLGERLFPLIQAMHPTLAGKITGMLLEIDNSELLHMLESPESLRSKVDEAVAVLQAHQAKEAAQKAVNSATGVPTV
PABP polyA inh – PABP-poly(A) binding inhibition | calls only at 35 µM | 290,000 compounds, 1% hits | P11940 | PABP-poly(A) RNA binding, fluorescence polarization;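 note: calls also rest on retests at 20 µM and on dose response follow-up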
14-3-3 Bad PPI – disrupts binding of bovine 14-3-3 zeta to phospho-Bad peptide. P63103. AID 781. 220,000 compounds, 0.71% hits. inhibition, % at 21.7 µM. TR-FRET 14-3-3zeta/Dy647-pBad peptide displacement, 1 h;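 active = inhibition above about 70%, limit read from the data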;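 note: 0% = full 14-3-3 plus peptide FRET controls and 100% = background without 14-3-3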
eIF4E-4G inh – inhibitors of eIF4E and eIF4G interaction in translation initiation. P63073+Q04637. TR-FRET eIF4E-eIF4GI(517-606) binding, 2 h. inhibition, % at 21.7 µM. 220,000 compounds, 0.37% hits;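 active = inhibition above about 30%, limit read from the data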;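 note: 0% = full FRET control wells and 100% = background wells lacking eIF4GI fragment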
The depositor's hits bear a star; i = inactive; ? = inconclusive; · = not tested or not shown; + = active, no number; [ ] = dose if it differs, or a comment. In the library only some 1.9% were active in any assay of this set; here they are far more common. Unless noted, the rule behind the calls is not given here.

SMILES | eIF4H FP inh | MLLE-PAM2 inh | PABP polyA inh | 14-3-3 Bad PPI | eIF4E-4G inh
CCc1cccc(NC(=O)CCS(=O)(=O)c2ccc(Br)cc2)c1 | 80.8* | -8.3 | i | · | ·
CC(C)Cn1c(-c2ccccc2)nc(=S)c2c1CCCC2 | 4.3 | 36.4 | i | -25.6 | -6.5
CC(C)CC1C(=O)N(Cc2cn(Cc3ccco3)nn2)CCS(=O)(=O)N1Cc1ccc(-c2ccncc2)cc1 (centres undefined) | · | -21.5 | · | · | ·
CC1CC(C)CN(CC(C)(C)NS(=O)(=O)c2ccccc2)C1 (centres undefined) | 15.4 | -9.7 | i | 77.2* | 2.5
O=C(CC1CC2CCC1C2)N1CCN(S(=O)(=O)c2ccc(F)cc2)CC1 (centres undefined) | · | -11.6 | · | · | ·
CC(=O)c1c(N2CCN(c3ccccn3)CC2)nc(=S)n(-c2ccccc2)c1C | ? | 16.0 | + | -4.9 | 0.5
COc1cc(NC(=O)c2ccc3c(SCC(=O)O)c4c(nc3c2)CCCC4)cc(OC)c1OC | -8.5 | -6.7 | i | -2.1 | -2.4
CC1(C)Cc2c(cnn2-c2ccc(F)cc2)C(NC(=O)CCN2CCCCC2=O)C1 (centres undefined) | -5.2 | 3.7 | i | · | ·
COc1ccc(/C=C/C(=O)NC(=S)Nc2cc3oc4ccccc4c3cc2OC)cc1 | 1.2 | -9.5 | i | -3.6 | 0.3
COc1cccc(-c2cnc(C(O)c3ccc(Cl)c(F)c3)[nH]2)c1 (centres undefined) | · | -3.8 | · | · | ·
CCOc1cc(C(N)=O)cc(Br)c1OC | 8.5* | 13.9 | i | 4.0 | -4.6
CN(C)c1ccc(Cl)cc1N | 69.1* | -1.4 | i | -0.7 | 5.2
CCOC(=O)N1CCC(N(CCN(C)C)C(=S)Nc2ccccc2OCC)CC1 | + | 21.9 | + | -8.9 | -1.2
Cc1nn(CCC(=O)N2CCN(S(=O)(=O)c3ccccc3)CC2)c(C)c1C | 7.5 | 4.7 | i | · | ·
CCOC(=O)c1ccccc1N1C(=O)CSC1=S | -1.2 | 40.7* | i | 7.8 | 2.9
CNc1ccc([N+](=O)[O-])cc1-c1nc2ccccc2[nH]c1=O | 19.8 | 4.4 | i | 72.7* | 17.9
CC(C)c1ccc(C2C3CSCC=C3C(C#N)=C(N)C2(C#N)C#N)cc1 (centres undefined) | 127.5* | · | + | 9.2 | 8.0
CC(C)OC(=O)c1c2nc3ccccc3nc2n2c1[nH]c(=O)c1ccccc12 | 52.6* | · | + | 9.2 | -4.2
COc1cc(CN(C)CCc2ccccn2)cc(OC)c1OC | 9.8 | 1.9 | i | 73.0* | 7.6
Cc1cc(C)c2nc3sc(=Cc4ccc(-c5ccccc5C(=O)O)o4)c(=O)n3c2c1 | · | -105.8 | · | · | ·
O=C(CCc1ccccc1)NC(=S)Nc1ccc(S(=O)(=O)N2CCOCC2)cc1 | -5.3 | 44.1* | i | -18.5 | 1.4
Cc1noc(C)c1S(=O)(=O)N(C)C[C@H]1Oc2ccc(NC(=O)CCC(F)(F)F)cc2C(=O)N([C@H](C)CO)C[C@@H]1C | · | 3.5 | · | · | ·
CCOC(=O)c1ccc(NC(=O)NCc2ccc(OC)cc2)cc1 | -5.3 | -10.9 | i | 79.2* | 0.3
CC(CCC(=O)O)C1CCC2C3CC(O)C4CC(O)CC[C@]4(C)C3CCC12C (some centres undefined) | · | 4.5 | · | · | ·
Cc1ccc2nc(-c3cccc(SC4CCCCC4)c3)c(NC3CCCCC3)n2c1 | · | -6.7 | · | · | ·
SMILES | eIF4H FP inh | MLLE-PAM2 inh | PABP polyA inh | 14-3-3 Bad PPI | eIF4E-4G inh
COc1ccc(/C=C2/C(=O)OCc3cc(OC)c(OC)cc32)cc1 | + | 2.7 | + | 2.9 | 10.6
Nc1nc2ncc(C(=O)c3cc(Cl)cc(Cl)c3O)cc2s1 | 88.7* | -9.8 | i | -10.1 | -1.8
O=C(CSc1nnc(-c2ccc(O)cc2)n1Cc1ccccc1)NNC(=O)c1ccc(Br)cc1 | -7.1 | -25.1 | i | -19.7 | -6.8
Cc1ccc(S(=O)(=O)CCC(=O)Nc2cccc(C)c2)cc1 | -4.9 | -13.6 | i | -14.3 | -5.9
COc1ccc(OC)c(N/C(C)=C/C(=O)c2ccncc2)c1 | ? | -4.0 | + | · | ·
CCc1nc2c(OCC(=O)C(C)(C)C)cccn2c1N(C)C(=O)CC(C)C | · | -1.1 | · | · | ·
Cc1cc(C)n2nc(SCc3cc(=O)oc4ccc5ccccc5c34)nc2n1 | 28.6 | 40.2* | i | -29.4 | -16.6
O=C(O)/C=C/C(=O)Nc1ccc(OC(F)(F)F)cc1Br | -4.4 | 0.2 | i | -0.1 | 5.8
O=C(NC(=S)Nc1ccc(S(=O)(=O)Nc2nccs2)cc1)c1ccc(F)c(F)c1 | 4.8 | 16.7 | i | -9.3 | -1.3
CCOc1ccc2[nH]c(=O)c(CN(CCN3CCCC3)C(=S)Nc3ccccc3OCC)cc2c1 | 3.2 | -37.1 | i | -8.3 | 3.0
Cc1sc2ncnc(Nc3ccc(N4CCOCC4)cc3)c2c1-c1ccccc1 | ? | -22.4 | + | -6.6 | 2.9
COCc1cc(=O)[nH]c(Nc2nc3ccccc3o2)n1 | 2.1 | -0.2 | i | -11.0 | -3.5
CC[C@]12c3[nH]c4ccccc4c3CCN1C(=O)C(CC(=O)NCCCN(C)C)C[C@@H]2C(=O)N1CCN(C(=O)c2ccco2)CC1 (some centres undefined) | · | 1.5 | · | · | ·
Cc1ccc(C=C2C(Cl)=C(Cl)C(Cl)=C2Cl)cc1 | 101.5* | · | + | -4.9 | 9.1
CSc1ccc(C2Nc3cccc4cccc(c34)N2)cc1 | 90.3* | 0.2 | + | · | ·
COC(C[C@H](O)[C@@H](C)[C@H](O)COCc1ccccc1)OC | -10.3 | -5.9 | i | -3.0 | 4.2
Cc1c(NC(=O)CC(C)C)c(=O)n(-c2ccccc2)n1C | -1.4 | 0.7 | + | -8.7 | 2.3
Cc1ccc(-n2nc3ccc(NC(=S)NC(=O)/C=C/c4ccco4)cc3n2)cc1 | 88.0 | -6.6 | + | 1.7 | -2.7
CC(C)NC(=O)CC(=O)NN=C1CCCCC1 | -4.4 | 1.6 | i | -10.2 | -1.4
O=C(O)c1cc(-c2ccc(O)cc2)on1 | -13.8 | -6.9 | i | 79.3* | -1.5
O=c1c2ccccc2sn1-c1cc(S(=O)(=O)N2CCOCC2)ccc1N1CCCC1 | 11.4 | 26.9 | i | -8.3 | 55.6*
COc1cc(NC(=O)CCN2CCN(C/C=C/c3ccccc3)CC2)cc(OC)c1 | 3.1 | -7.0 | i | · | ·
CC(C)CN1CCN(Cc2ccc(CN3CCCCC3)s2)CC1CCO (centres undefined) | 62.7* | -0.5 | + | -9.0 | -0.8
O=C(C/C=N\OCc1ccc([N+](=O)[O-])cc1)Nc1ccccc1 | -1.9 | -3.2 | i | -8.0 | -0.2
O=C(NCc1ccccc1Cl)c1ccc(S(=O)(=O)Nc2cccc(C(F)(F)F)c2)cc1 | -0.2 | 3.3 | i | -19.8 | -1.2
CCc1cccc(C)c1NC(=S)N(CCN(C)C)C(C)c1cccnc1 (centres undefined) | -2.3 | -19.9 | i | 7.9 | -3.6
CCC[C@H]1CN(c2ccc(OC)cc2)C(=O)[C@@H]1CC(=O)NC | · | -7.8 | · | · | ·
O=C(NC(=S)Nc1ccc(Cc2ccncc2)cc1)c1ccccc1F | -4.5 | 27.4 | i | -2.9 | 0.1
COc1cc(CN2C[C@@H](CO)O[C@@H](n3cnc4c(NCC(C)C)ncnc43)C2)cc(OC)c1OC | · | 9.7 | · | · | ·
O=C(Nc1cccc(C(F)(F)F)c1)c1cc2ncc(Br)cn2n1 | 1.5 | -1.2 | i | 1.2 | -9.7
